The supplement of paper PMC10849652
Of roughly 8,800 targets only a part is listed; those with a hit were picked by preference. About 0.5% of all pairs of compound and target were hits. Values without a mark were called inactive.

How the values were obtained:
Experiment in all cases: log2 fold change, soluble protein after heating vs DMSO (PISA); higher = thermal stabilisation; K562 lysate, 10 uM; active = over 0.2 and 3.5 SD of the protein, either way, in both replicates (recomputed)
[1] = compound: NCC(=O)Nc1ccc(-n2nc(C(F)(F)F)cc2-c2ccc3c(ccc4ccccc43)c2)cc1
Summary of the method: (§1)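 Pellets of K562 cells were dounce-homogenised in PBS pH 7.4 with 1 mM MgCl2, and the crude extract was held at 1 mg/mL protein for a 30 min treatment with 10 μM compound. Aliquots were heated for 3 min over 48°C-58°C and pooled before NP-40 was added to 0.5% at 4°C. The supernatant from 21,000xg for 90 min was quantified by TMTpro 16plex LC-MS/MS with channel sums equalised. Values are reported from duplicates as log-two fold change in thermal stability relative to solvent controls.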

[2] = compound: O=C(CCCCCCC(=O)Nc1ccccc1)NO [vorinostat]
Summary of the method: as §1

[3] = compound: O=C(O)c1ccc2c(c1)nc(Nc1cccc(Cl)c1)c1ccncc12 [silmitasertib]
Summary of the method: as §1

[4] = compound: O=C1NC(=O)C(c2cnc3ccccn23)=C1c1cn2c3c(cc(F)cc13)CN(C(=O)N1CCCCC1)CC2
Summary of the method: as §1

[5] = compound: c1cn2cc(-c3ccc4cn[nH]c4c3)nc(Nc3ccc(N4CCOCC4)cc3)c2n1 [entospletinib]
Summary of the method: as §1

UniProt Q9UGL1, sequence (Q9UGL1 whole entry, looked up): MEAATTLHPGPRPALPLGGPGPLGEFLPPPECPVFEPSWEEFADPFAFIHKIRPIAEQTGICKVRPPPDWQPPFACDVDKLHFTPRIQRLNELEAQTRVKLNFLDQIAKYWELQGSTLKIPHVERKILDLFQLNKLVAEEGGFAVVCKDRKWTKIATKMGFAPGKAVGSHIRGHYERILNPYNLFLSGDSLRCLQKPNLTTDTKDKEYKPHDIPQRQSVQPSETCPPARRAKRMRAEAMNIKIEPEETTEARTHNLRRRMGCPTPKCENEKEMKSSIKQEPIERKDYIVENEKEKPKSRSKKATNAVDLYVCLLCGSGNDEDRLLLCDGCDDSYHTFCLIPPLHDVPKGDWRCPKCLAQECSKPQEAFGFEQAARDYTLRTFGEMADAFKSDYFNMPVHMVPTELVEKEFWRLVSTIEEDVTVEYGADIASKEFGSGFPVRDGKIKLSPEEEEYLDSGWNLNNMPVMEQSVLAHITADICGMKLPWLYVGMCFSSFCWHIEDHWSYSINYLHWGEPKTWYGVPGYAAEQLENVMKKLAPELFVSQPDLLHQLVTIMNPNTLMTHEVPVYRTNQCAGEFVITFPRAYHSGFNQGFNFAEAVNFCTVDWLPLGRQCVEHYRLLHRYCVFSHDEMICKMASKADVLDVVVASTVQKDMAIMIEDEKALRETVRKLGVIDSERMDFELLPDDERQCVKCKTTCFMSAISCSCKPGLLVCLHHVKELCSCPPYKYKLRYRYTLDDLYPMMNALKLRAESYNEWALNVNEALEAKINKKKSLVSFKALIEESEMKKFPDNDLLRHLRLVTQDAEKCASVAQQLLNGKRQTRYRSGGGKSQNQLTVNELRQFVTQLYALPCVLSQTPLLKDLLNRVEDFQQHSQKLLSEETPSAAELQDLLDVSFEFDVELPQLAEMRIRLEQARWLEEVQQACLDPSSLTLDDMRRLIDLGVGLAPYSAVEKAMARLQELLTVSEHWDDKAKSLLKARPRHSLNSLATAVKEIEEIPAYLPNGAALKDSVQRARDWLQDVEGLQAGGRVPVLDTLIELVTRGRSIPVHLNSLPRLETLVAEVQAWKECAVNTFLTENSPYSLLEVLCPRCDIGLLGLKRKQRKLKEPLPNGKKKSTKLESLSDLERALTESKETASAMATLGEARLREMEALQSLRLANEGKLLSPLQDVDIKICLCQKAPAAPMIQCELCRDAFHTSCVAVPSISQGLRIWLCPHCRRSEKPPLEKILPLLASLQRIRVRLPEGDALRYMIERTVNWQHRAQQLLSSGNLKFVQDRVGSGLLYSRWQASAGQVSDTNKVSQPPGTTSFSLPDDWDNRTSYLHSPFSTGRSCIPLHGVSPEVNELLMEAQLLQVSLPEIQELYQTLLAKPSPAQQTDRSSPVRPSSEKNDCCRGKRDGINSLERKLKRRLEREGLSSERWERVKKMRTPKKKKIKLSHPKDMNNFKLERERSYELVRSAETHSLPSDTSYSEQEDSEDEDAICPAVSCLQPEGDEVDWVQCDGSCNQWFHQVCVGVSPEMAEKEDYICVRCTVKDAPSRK
UniProt Q9BQQ3, sequence (Q9BQQ3 whole entry, looked up): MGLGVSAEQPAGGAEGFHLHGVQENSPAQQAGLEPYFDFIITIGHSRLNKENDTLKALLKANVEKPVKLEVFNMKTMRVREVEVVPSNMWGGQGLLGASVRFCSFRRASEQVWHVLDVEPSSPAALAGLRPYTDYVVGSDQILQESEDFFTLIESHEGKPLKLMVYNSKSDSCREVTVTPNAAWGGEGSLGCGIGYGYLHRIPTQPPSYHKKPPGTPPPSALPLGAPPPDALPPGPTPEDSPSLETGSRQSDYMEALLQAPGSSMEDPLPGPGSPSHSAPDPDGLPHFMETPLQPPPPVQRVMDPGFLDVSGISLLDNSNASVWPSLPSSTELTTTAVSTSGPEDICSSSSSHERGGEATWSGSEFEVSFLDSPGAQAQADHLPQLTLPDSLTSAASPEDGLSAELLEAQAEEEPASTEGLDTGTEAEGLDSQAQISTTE
UniProt P15260, sequence (P15260 whole entry, looked up): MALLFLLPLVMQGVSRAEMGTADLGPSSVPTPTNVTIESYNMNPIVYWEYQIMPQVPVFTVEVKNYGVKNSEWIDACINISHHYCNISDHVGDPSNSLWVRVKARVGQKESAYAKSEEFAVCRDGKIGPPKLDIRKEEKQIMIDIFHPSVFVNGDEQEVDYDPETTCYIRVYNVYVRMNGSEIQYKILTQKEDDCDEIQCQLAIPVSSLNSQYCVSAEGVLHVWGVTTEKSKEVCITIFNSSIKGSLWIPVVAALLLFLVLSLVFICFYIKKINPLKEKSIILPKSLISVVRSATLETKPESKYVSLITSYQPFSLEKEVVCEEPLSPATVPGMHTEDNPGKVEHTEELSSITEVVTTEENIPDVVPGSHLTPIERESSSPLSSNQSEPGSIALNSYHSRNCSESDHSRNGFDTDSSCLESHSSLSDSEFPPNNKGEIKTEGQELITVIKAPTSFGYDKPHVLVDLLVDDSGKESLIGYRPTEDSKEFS
UniProt Q96AB3, sequence (Q96AB3 whole entry, looked up): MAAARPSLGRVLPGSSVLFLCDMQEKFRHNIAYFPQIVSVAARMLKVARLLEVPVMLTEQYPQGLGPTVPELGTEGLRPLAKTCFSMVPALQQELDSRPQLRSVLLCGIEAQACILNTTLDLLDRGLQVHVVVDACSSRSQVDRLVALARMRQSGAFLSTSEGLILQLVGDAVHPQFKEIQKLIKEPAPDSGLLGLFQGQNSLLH
UniProt Q7Z4H7, sequence (Q7Z4H7 whole entry, looked up): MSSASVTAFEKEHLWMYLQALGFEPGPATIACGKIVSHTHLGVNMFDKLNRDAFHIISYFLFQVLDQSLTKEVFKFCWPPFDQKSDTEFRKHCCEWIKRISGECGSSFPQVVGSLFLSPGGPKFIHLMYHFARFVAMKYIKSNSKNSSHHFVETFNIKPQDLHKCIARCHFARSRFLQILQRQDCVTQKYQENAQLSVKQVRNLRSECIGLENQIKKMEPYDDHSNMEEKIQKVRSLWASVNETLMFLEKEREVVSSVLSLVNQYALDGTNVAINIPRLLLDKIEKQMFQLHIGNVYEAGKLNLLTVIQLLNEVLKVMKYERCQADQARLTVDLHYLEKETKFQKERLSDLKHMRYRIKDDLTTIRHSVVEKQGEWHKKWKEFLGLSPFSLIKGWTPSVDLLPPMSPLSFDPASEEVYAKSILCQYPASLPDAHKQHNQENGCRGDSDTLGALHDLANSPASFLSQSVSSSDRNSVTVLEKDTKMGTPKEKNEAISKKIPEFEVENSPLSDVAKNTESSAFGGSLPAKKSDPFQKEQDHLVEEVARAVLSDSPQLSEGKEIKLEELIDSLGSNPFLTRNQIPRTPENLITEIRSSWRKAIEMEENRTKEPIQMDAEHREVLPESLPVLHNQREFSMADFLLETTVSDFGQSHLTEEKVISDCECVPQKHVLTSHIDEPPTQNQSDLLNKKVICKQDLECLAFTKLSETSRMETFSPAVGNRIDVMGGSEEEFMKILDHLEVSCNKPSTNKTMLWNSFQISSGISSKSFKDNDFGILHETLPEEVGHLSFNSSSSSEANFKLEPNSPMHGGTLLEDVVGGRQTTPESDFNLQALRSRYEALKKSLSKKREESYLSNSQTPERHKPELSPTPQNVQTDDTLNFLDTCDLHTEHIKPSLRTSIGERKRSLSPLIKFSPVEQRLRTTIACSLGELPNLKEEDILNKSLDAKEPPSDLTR
UniProt Q53T59, sequence (Q53T59 whole entry, looked up): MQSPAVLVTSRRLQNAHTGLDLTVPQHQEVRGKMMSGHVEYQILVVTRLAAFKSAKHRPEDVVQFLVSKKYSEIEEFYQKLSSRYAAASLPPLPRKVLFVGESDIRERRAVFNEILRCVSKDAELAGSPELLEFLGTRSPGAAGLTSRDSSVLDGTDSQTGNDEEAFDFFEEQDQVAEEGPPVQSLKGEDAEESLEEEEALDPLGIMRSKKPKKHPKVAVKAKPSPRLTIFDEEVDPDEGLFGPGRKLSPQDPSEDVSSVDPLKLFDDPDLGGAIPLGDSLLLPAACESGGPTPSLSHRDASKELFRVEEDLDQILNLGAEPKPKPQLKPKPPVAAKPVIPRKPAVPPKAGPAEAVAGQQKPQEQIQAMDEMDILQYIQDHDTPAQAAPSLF
UniProt Q9NPR9, sequence (Q9NPR9 whole entry, looked up): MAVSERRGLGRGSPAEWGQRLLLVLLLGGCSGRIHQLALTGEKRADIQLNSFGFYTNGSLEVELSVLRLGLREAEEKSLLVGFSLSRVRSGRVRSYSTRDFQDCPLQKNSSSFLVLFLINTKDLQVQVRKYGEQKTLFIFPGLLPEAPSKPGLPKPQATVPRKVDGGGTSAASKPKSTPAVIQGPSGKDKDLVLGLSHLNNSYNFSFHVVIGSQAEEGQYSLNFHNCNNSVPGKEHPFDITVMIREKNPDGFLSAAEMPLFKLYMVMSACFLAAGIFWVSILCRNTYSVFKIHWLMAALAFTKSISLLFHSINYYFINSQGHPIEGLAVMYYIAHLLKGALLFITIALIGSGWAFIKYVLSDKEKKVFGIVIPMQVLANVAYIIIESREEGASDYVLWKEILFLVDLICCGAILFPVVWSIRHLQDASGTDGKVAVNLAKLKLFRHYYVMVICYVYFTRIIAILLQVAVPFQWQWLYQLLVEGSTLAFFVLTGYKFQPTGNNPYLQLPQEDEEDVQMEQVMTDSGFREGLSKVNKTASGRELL
UniProt P55795, sequence (P55795 whole entry, looked up): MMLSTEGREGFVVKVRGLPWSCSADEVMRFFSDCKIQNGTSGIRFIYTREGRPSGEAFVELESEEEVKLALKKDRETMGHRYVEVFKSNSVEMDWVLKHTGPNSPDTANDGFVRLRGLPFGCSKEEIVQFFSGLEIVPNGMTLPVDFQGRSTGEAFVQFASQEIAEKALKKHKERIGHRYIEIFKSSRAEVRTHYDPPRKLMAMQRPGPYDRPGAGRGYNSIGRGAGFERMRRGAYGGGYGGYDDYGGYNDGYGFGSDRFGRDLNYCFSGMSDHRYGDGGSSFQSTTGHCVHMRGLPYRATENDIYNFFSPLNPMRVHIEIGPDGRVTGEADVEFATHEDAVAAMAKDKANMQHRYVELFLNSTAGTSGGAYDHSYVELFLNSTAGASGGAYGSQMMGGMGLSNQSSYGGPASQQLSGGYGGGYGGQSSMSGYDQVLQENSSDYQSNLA

Target | log2 fold change [1] | log2 fold change [2] | log2 fold change [3] | log2 fold change [4] | log2 fold change [5]
IFITM3 (UniProt Q01628) | -0.02 | 0.067 | -0.129 | 0.069 | 0.059
HARS (UniProt P12081) | -0.031 | -0.003 | 0.02 | -0.054 | 0.001
KDM5B isoform 2 (UniProt Q9UGL1) | 0.11 | 0.085 | -0.018 | 0.116 | -0.037
KBTBD2 (UniProt Q8IY47) | 0.047 | 0.145 | -0.039 | 0.038 | 0.026
GRK2 (UniProt P25098) | -0.055 | -0.225 (active) | 0.066 | -0.026 | -0.006
INTS7 (UniProt Q9NVH2) | 0.017 | -0.149 | -0.011 | 0.189 | 0.03
GTF3C5 isoform 3 (UniProt Q9Y5Q8) | 0.002 | -0.296 (active) | 0.016 | 0.04 | -0.021
KCT2 (UniProt Q8NC54) | 0.015 | 0.157 | 0.005 | -0.04 | -0.026
HNRNPM (UniProt M0R019) | -0.198 |  |  |  | 
HMGA1 (UniProt P17096) | 0.056 | 0.111 | 0.001 | 0.038 | -0.011
KBTBD4 isoform 2 (UniProt Q9NVX7) | 0.025 | -0.311 (active) | 0.012 | -0.023 | -0.012
IL18R1 (UniProt Q13478) | -0.246 | 0.198 | -0.33 | 0.075 | -0.084
HNRNPH2 (UniProt P55795) | -0.008 | -0.243 (active) | 0.005 | -0.054 | 0.002
INTS3 (UniProt Q68E01) | 0.049 | -0.244 (active) | 0.015 | -0.063 | 0.009
HSP90AA4P (UniProt Q58FG1) | 0.026 | 0.047 | -0.087 | -0.047 | 0.017
HAUS6 (UniProt Q7Z4H7) | -0.057 | -0.3 (active) | 0.014 | 0.007 | 0.015
HDGFL2 isoform 2 (UniProt Q7Z4V5) | 0.02 | 0.117 | -0.013 | 0.01 | -0.012
HERC2 (UniProt O95714) | 0.04 | -0.006 | -0.076 | -0.009 | 0.014
ITPKA (UniProt P23677) | 0.033 | -0.36 (active) | 0.09 | -0.101 | 0.081
HDAC1 (UniProt Q13547) | 0.018 | 0.644 (active) | -0.008 | -0.015 | 0.008
H2AFY (UniProt O75367) | 0.008 | 0.142 | -0.029 | -0.02 | 0.079
GIT1 (UniProt Q9Y2X7) | -0.043 | -0.32 (active) | 0.009 | 0.006 | -0.005
IRF2BP1 (UniProt Q8IU81) | 0.021 | -0.4 (active) | -0.003 | -0.03 | 0.01
HELQ (UniProt Q8TDG4) | -0.003 | 0.001 | 0.076 | 0.017 | -0.103
GSTZ1 (UniProt G3V4T6) | 0.088 | 0.167 | -0.002 | -0.015 | -0.031
GTF2A1 (UniProt P52655) | -0.029 | 0.094 | -0.043 | 0.052 | 0.039
GLUD2 (UniProt P49448) | 0.297 (active) | 0.096 | 0.022 | 0.026 | -0.084

Target | log2 fold change [1] | log2 fold change [2] | log2 fold change [3] | log2 fold change [4] | log2 fold change [5]
HLTF (UniProt Q14527) | 0.046 | -0.246 (active) | 0.101 | -0.101 | 0.017
HAUS8 (UniProt Q9BT25) | 0.083 | -0.38 (active) | 0.022 | 0.018 | -0.051
INTS8 (UniProt Q75QN2) | -0.012 | -0.401 (active) | 0.071 | -0.016 | 0.054
GTF2I (UniProt P78347) | -0.001 | -0.287 (active) | 0.091 | -0.005 | -0.017
HDAC3 (UniProt O15379) | -0.016 | -0.264 (active) | -0.027 | -0.008 | 0
GSTP1 (UniProt P09211) | -0.011 | -0.352 (active) | 0.127 | 0.04 | -0.001
IMMT (UniProt Q16891) | -0.005 | 0.056 | 0.033 | 0.016 | 0.017
GORASP1 (UniProt Q9BQQ3) | -0.041 | -0.01 | 0.067 | -0.018 | -0.09
HECTD4 (UniProt J3KPF0) | 0.051 | -0.472 (active) | -0.003 | 0.032 | 0.001
GMIP (UniProt Q9P107) | -0.018 | -0.302 (active) | 0.058 | 0.021 | -0.038
HK1 isoform 2 (UniProt P19367) | 0.012 | -0.264 (active) | 0.028 | -0.002 | 0.011
HAUS3 (UniProt Q68CZ6) | 0.007 | -0.618 (active) | -0.009 | 0.004 | 0.007
ISOC2 (UniProt Q96AB3) | -0.064 | 0.304 (active) | -0.036 | 0 | 0.033
HNRNPL (UniProt P14866) | 0.005 | -0.445 (active) | 0.072 | 0.028 | 0.007
IFNGR1 (UniProt P15260) | 0.15 | 0.147 | -0.006 | 0.046 | -0.042
HMGCL (UniProt P35914) | -0.025 | -0.226 (active) | 0.059 | 0.033 | 0
GPN2 (UniProt Q9H9Y4) | 0.006 | -0.093 | 0.009 | -0.062 | 0.203
ISCA1 isoform 2 (UniProt Q9BUE6) | -0.005 | 0.043 | 0.015 | 0.004 | 0.071
HSPA8 (UniProt P11142) | -0.008 | 0.105 | -0.009 | -0.011 | -0.002
INTS1 (UniProt Q8N201) | 0.014 | -0.409 (active) | 0.027 | -0.034 | 0.003
IRAK4 (UniProt Q9NWZ3) | -0.031 | -0.218 | 0.055 | -0.106 | 0.042
GOLPH3 (UniProt Q9H4A6) | -0.06 | -0.06 | -0.001 | 0.023 | 0.026
GTF2H4 (UniProt Q92759) | 0.01 | -0.24 (active) | -0.021 | -0.021 | 0.046
GMDS (UniProt O60547) | 0.027 | -0.309 (active) | 0.041 | -0.016 | 0.032
GPR108 (UniProt Q9NPR9) | -0.001 | -0.024 | 0.001 | -0.007 | -0.008
HS1BP3 (UniProt Q53T59) | 0.03 | 0.139 | -0.038 | -0.027 | -0.033
HEATR6 (UniProt Q6AI08) | -0.005 | -0.466 (active) | 0.047 | -0.026 | 0
